Bioassay records as filed in PubChem.
PI5P4Ka inh: qHTS for Inhibitors of phosphatidylinositol 5-phosphate 4-kinase (PI5P4K). Phosphatidylinositol 5-phosphate 4-kinase type-2 alpha (Homo sapiens), P48426. PI5P4Kalpha enzyme, ADP-Glo luminescence, 60 min; active compounds read low. max response, %. actives 1.2% (n = 330,000). AID 652105, 2013; active means max response of -50% or lower; inconclusive means between -30% and -50%; inactive means -30% or higher; further: value at the top dose of about 77 µM; on the % scale 0 is the no-effect control and ±100 the full control effect
Target sequence (P48426 whole entry, looked up): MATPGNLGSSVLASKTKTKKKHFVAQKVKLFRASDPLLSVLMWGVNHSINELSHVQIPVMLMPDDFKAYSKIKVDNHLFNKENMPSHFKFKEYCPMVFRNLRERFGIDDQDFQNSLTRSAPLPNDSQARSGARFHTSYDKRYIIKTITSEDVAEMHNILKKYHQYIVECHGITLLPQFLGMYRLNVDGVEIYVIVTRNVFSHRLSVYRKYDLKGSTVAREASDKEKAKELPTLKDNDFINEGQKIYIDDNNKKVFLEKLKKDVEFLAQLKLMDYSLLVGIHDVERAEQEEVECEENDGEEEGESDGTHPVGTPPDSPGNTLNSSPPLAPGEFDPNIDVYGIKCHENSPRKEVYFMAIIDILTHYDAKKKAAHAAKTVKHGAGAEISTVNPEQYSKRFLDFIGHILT
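Quantitative HTS of the MLSMR library against PI5P4Kalpha with substrate. ATP added last at 5 microM final; room temperature, 60 minutes. Remaining ATP depleted, ADP converted and read as luminescence.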
JMJD2A Tudor: qHTS Assay for Inhibitors of JMJD2A-Tudor Domain; AlphaScreen JMJD2A-Tudor / H3K4me3 peptide binding; actives 4.4% (n = 390,000); Lysine-specific demethylase 4A (Homo sapiens), O75164; Potency, µM (titrated, usually from 114 µM), for inactives: at the highest dose activity change, negative = inhibition, actives largely listed as inhibitors; AID 504339, 2011; further: potency means the concentration at half of the fitted maximal effect; on the % scale 0 is the no-effect control and ±100 the full control effect; nearly all actives have a fitted effect of over 50% in size
KDM4E inh: qHTS Assay for Inhibitors of Human Jumonji Domain Containing 2E (JMJD2E) | JMJD2E catalytic domain, FDH-coupled NADH fluorescence (FDH is formaldehyde dehydrogenase) | Potency, µM (series often up to 57.1 µM), without a hit: at the highest dose activity change, negative = inhibition, usual class: inhibitors | actives 1.6% (n = 230,000); active means well fitted inhibition curve with a large enough effect, not every such curve was filed as active; inconclusive means small, poorly fitted or top-dose-only effect, or another doubt; inactive means no such curve, though single readings can be large or run the other way;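 further: potency means the concentration at half of the fitted maximal effect; 0% = wells with enzyme and -100% = buffer wells without enzyme; nearly all actives have a fitted effect of over 50% in size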
Target sequence (B2RXH2 1-337 limits assumed): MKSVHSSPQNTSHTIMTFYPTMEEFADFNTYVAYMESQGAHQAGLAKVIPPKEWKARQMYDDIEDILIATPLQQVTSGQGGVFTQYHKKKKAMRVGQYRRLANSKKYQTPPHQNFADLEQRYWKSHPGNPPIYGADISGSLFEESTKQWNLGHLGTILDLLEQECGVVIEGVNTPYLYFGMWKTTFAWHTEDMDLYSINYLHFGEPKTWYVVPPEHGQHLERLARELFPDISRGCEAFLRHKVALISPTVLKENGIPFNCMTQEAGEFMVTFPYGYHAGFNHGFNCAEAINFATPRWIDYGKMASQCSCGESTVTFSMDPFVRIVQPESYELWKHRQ
BAZ2B inh: qHTS Assay for Inhibitors of BAZ2B. Bromodomain adjacent to zinc finger domain protein 2B (Homo sapiens), Q9UIF8. Potency, µM (titrated, usually from 114 µM), for inactives: at the highest dose activity change, negative = inhibition, actives largely listed as inhibitors. AlphaScreen BAZ2B-H3K14Ac peptide displacement. actives 4.4% (n = 360,000). AID 504333, 2011; further: potency means the concentration at half of the fitted maximal effect; on the % scale 0 is the no-effect control and ±100 the full control effect; nearly all actives have a fitted effect of over 60% in size
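AlphaScreen luminescence quantifies BAZ2B engagement of H3K14Ac peptide; the protein and biotinylated peptide are both at 50 nM final, buffer PBS pH 7.4 with 0.01% Tween-20, all steps at room temperature.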
L3MBTL1 inh: qHTS Assay for the Inhibitors of L3MBTL1 | Lethal(3)malignant brain tumor-like protein 1 (Homo sapiens), Q9Y468 | AlphaScreen L3MBTL1–H3K9me1 peptide binding | Potency, µM (top dose mostly 57.1 µM), without a hit: top-dose activity, negative = inhibition, usual class: inhibitors | actives 0.66% (n = 230,000) | AID 485360, 2010; further: potency means the concentration at half of the fitted maximal effect; on the % scale 0 is the no-effect control and ±100 the full control effect; nearly all actives have a fitted effect of over 60% in size
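Read-out is AlphaScreen signal from streptavidin donor and nickel chelate acceptor beads (10 ug/mL final each) bridging L3MBTL1 (50 nM) and biotinylated K9-monomethylated H3(1-15) peptide (75 nM), after 30 min compound exposure at room temperature.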
HP1b chromo inh: HTS for Inhibitors of HP1-beta Chromodomain Interactions with Methylated Histone Tails; Chromobox protein homolog 1 (Homo sapiens), P83916; AlphaScreen HP1-beta / biotin-H3K9me3 peptide binding; Potency, µM (titrated, usually from 114 µM), for the others: at the highest dose activity change, negative = inhibition, usual class: inhibitors; actives 0.56% (n = 390,000); AID 540317, 2011; further: potency means the concentration at half of the fitted maximal effect; nearly all actives have a fitted effect of over 70% in size
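Compound inhibition of the preformed complex between 50 nM HP1-beta and 50 nM biotinylated H3K9me3 peptide was read by AlphaScreen. Buffer was PBS pH 7.4 with 0.01% Tween-20. Incubations ran 30 min at room temperature, with 10 ug/mL donor/acceptor beads.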
* marks the source's active call; other numbers are inactive results; ! = not active in a repeat; [ ] = another dose, or the depositor's remark. Rows were chosen to be rich in hits. Some 5.7% of all compounds tested hit in one or more screens of this group. Unless noted, the call rests on the fitted dose curve; in most records, active means well fitted inhibition curve with a large enough effect; inconclusive means small, poorly fitted or top-dose-only effect; inactive means no such curve, though single readings can be large or run the other way.

`N#CCC(=O)NNc1c([N+](=O)[O-])cc(C(F)(F)F)cc1[N+](=O)[O-]` gave PI5P4Ka inh -18, JMJD2A Tudor inconclusive, KDM4E inh 6%, BAZ2B inh 50µM* and HP1b chromo inh inconclusive.
O=C(NC1=C(Nc2ccc(Cl)cc2)C(=O)c2ccccc2C1=O)c1ccccc1 was read as PI5P4Ka inh inconclusive, JMJD2A Tudor -3%[57.1 µM], KDM4E inh inconclusive, BAZ2B inh inconclusive, L3MBTL1 inh -27% and HP1b chromo inh inconclusive.
O=C1CC(/C=C/c2ccco2)=Nc2ccccc2N1 was read as PI5P4Ka inh -73*, JMJD2A Tudor -29%, KDM4E inh inconclusive, BAZ2B inh -12% and HP1b chromo inh 17%.
For CCCCNC(=O)c1onc(CSc2ccc(F)cc2)c1C(=O)O the results were PI5P4Ka inh inconclusive, JMJD2A Tudor -8%, KDM4E inh 5%, BAZ2B inh inconclusive, L3MBTL1 inh 8% and HP1b chromo inh 115%.
Screening CCC(CNc1cc(OC)cc2cccnc12)NC1CCCCC1 (configuration not stated) returned PI5P4Ka inh -7, JMJD2A Tudor 56µM*, KDM4E inh 16%, BAZ2B inh inconclusive, L3MBTL1 inh -25% and HP1b chromo inh -11%.
CN(Cc1ccc(C(F)(F)F)cc1)C(=O)C1CC(=O)N(Cc2ccco2)C1 (configuration not stated) was read as PI5P4Ka inh 1, JMJD2A Tudor -11%, L3MBTL1 inh 8% and HP1b chromo inh 31%.
Screening Nc1nc(-c2ccc(Br)s2)c(Br)s1 returned PI5P4Ka inh 19, JMJD2A Tudor inconclusive, KDM4E inh -5%, BAZ2B inh 40µM*, L3MBTL1 inh -1% and HP1b chromo inh -29%.
`c1ccc(-c2cn3ccccc3n2)cc1` gave PI5P4Ka inh -1, JMJD2A Tudor -8% and HP1b chromo inh -6%.
For COc1ccccc1NC(=O)CSc1nnc(-c2ccc(NC(C)=O)cc2)n1C the results were PI5P4Ka inh -9, JMJD2A Tudor 5%, KDM4E inh -1%, BAZ2B inh inconclusive, L3MBTL1 inh 7% and HP1b chromo inh 40%.
For O=C(N/N=C/c1ccc([N+](=O)[O-])o1)c1sc2ccccc2c1Cl the results were PI5P4Ka inh -62*, JMJD2A Tudor inconclusive, KDM4E inh -13%, BAZ2B inh inconclusive and HP1b chromo inh 20%.
`O=C(Cn1cc(C(=O)C2CC2)c2ccccc21)Nc1ccc(Br)cc1` gave JMJD2A Tudor -5%, BAZ2B inh 3% and HP1b chromo inh 39%.
Screening CCN1/C(=C\C(=S)Nc2ccccc2)Sc2ccccc21 returned PI5P4Ka inh -11, JMJD2A Tudor 25µM*, KDM4E inh -12%, BAZ2B inh inconclusive, L3MBTL1 inh -6% and HP1b chromo inh inconclusive.
For COCCCNC(=O)CCc1c(C)nc2nc(-c3cc(OC)cc(OC)c3)nn2c1C the results were JMJD2A Tudor -26%, BAZ2B inh -16% and HP1b chromo inh 19%.
CCCCCCCCCCCCCCCCOC[C@H](COP(=O)([O-])OCC[N+](C)(C)C)OC(=O)NC was read as KDM4E inh 7%.
Brc1cccc(OCCN2CCOCC2)c1 was read as PI5P4Ka inh -4, JMJD2A Tudor 5.6µM*, BAZ2B inh 50µM*, L3MBTL1 inh 0% and HP1b chromo inh inconclusive.
Screening COc1ccc(NC(=S)NCCc2c[nH]c3ccccc23)c(OC)c1 returned PI5P4Ka inh -2, JMJD2A Tudor -30%, KDM4E inh -5%, BAZ2B inh 45µM*, L3MBTL1 inh -25% and HP1b chromo inh 7%.
Cn1nnnc1Sc1ncnc2scc(-c3cccs3)c12 was read as JMJD2A Tudor 25µM*, BAZ2B inh 10µM*, L3MBTL1 inh -1% and HP1b chromo inh inconclusive.
Screening CCOc1ccc(NC(=O)CCc2nc3cccnc3n2Cc2ccc(OC)cc2)cc1 returned JMJD2A Tudor -10%, BAZ2B inh -4% and HP1b chromo inh 16%.
For Cc1cc(C)c(C#N)c(=N)o1 the results were PI5P4Ka inh inconclusive, JMJD2A Tudor 79µM*, KDM4E inh inconclusive, L3MBTL1 inh -6% and HP1b chromo inh -58%.
Cc1ccccc1Nc1cc2ccccc2c(=O)[nH]1 was read as PI5P4Ka inh -10, JMJD2A Tudor 45µM*!, KDM4E inh inconclusive, BAZ2B inh -35%, L3MBTL1 inh -14% and HP1b chromo inh -9%.
Screening Cc1[nH]n(-c2ccccc2)c(=O)c1N=Nc1ccc2c(c1)OCCO2 returned PI5P4Ka inh 16, JMJD2A Tudor 22µM*, KDM4E inh -8%, BAZ2B inh 6.3µM*, L3MBTL1 inh inconclusive and HP1b chromo inh inconclusive.
CC(=O)C1=C(O)C(=Cc2ccccc2)OC1=O was read as PI5P4Ka inh -25.
CCS(=O)(=O)N1CCc2cc(C(=O)NCc3ccc(Cl)cc3)ccc21 was read as JMJD2A Tudor -28%, BAZ2B inh -19% and HP1b chromo inh 39%.
`CC(C)c1ccc(NC(=O)c2sccc2-n2cccc2)cc1` gave PI5P4Ka inh 19, JMJD2A Tudor 21%, KDM4E inh -2%, BAZ2B inh 2% and HP1b chromo inh 54%.
For CCOc1ccc(S(=O)(=O)n2nc(C)c(S(=O)(=O)N3CCCCCC3)c2C)cc1 the results were JMJD2A Tudor -28%, BAZ2B inh -15% and HP1b chromo inh 6%[57 µM].
Screening O=C(NCc1ccc(F)cc1)C1CCCN(c2cnccn2)C1 (configuration not stated) returned PI5P4Ka inh 2, JMJD2A Tudor 19%, BAZ2B inh -15% and HP1b chromo inh 42%.
